Experiment [1] is described as follows: antimalarial activity against Dd2 strain (AID 2302;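 active means growth inhibition above 50% at the single 2 µM test dose, taken to imply half-maximal potency below 2 µM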;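 further: 0% = DMSO untreated growth and 100% = chloroquine plus artemisinin killed control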). Conditions: P. falciparum Dd2 in RBCs, LDH growth readout, 72 h; at 2 µM; stronger effect = higher value.
A short description of experiment [2]: human hepatoma cell viability loss – ATP luminescence, cytotoxicity control for P. falciparum antimalarial project, primary screen (AID 2303;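 active means inhibition above 50%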;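 further: 0% = DMSO wells and 100% = digitonin-killed cells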). Conditions: HepG2 viability, 24-48 h, at 10 µM, stronger effect = higher value.
Experiment [3] addresses L-lactate dehydrogenase (Plasmodium falciparum (isolate CDC / Honduras)) (UniProt Q27743). Put plainly: PfLDH activity inhibition – cell lysate, 3D7 strain, counter-screen for P. falciparum growth inhibition project (AID 2304).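 Further: 0% = vehicle and 100% = reference inhibitor.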 Conditions: P. falciparum 3D7 crude extract, LDH APAD/NBT absorbance; at 2 µM; stronger effect = higher value.
The nature of experiment [4]: inhibition of 3D7 malaria parasite growth – strain 3D7 (AID 2306).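 Further: 0% = DMSO wells and 100% = chloroquine plus artemisinin control wells.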 Conditions: P. falciparum 3D7 erythrocytic growth, LDH absorbance, 72 h; at 2 µM; stronger effect = higher value.
For experiment [5], the target named is Calcium-dependent protein kinase 1 (Plasmodium falciparum (isolate 3D7)) (UniProt P62344). Put plainly: PfCDPK1 kinase inhibitors, biochemical, TCAMS library (AID 1159585; cut-off not given, nearly all actives have IC50 up to about 0.98 µM;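 further: inhibitors leave more ATP so luminescence rises with inhibition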). Conditions: recombinant PfCDPK1, Kinase-Glo ATP depletion luminescence. A general note: Kinase-Glo measures the ATP left after a reaction by luminescence.
In experiment [6] the target is Plasmodium falciparum protein kinase 6 (PK6, PF3D7_1337100) (UniProt Q8IDW1). The experiment is described as follows: PfPK6 kinase inhibitors, biochemical, TCAMS library (AID 1159586). Conditions: recombinant PfPK6, Kinase-Glo ATP depletion luminescence.
For experiment [7], the target named is Protein kinase 7 (PK7), Plasmodium falciparum 3D7 (PF3D7_0213400) (UniProt Q7YTF7). Put plainly: inhibition of Plasmodium PK7 catalytic activity – biochemical, TCAMS antimalarial set, Kinase-Glo luminescence (AID 1159587). Particulars: recombinant PfPK7, Kinase-Glo ATP depletion luminescence.
For experiment [8], the target named is Calcium-dependent protein kinase 4 (Plasmodium falciparum (isolate 3D7)) (UniProt Q8IBS5). The experiment is described as follows: PfCDPK4 kinase inhibitors, biochemical, TCAMS library (AID 1159588; cut-off not given, nearly all actives have IC50 up to about 0.91 µM). Particulars: recombinant PfCDPK4, Kinase-Glo ATP depletion luminescence.

Where “and” joins values, the source holds several entries; their conditions need not be identical. Identical values can stand only once. For part of these data: Potency and affinity values are given separately. Where a structure was tested more than once in an assay, its records may differ in their call. Calls of active or inactive are those of the source. Unless noted, how the calls were made is not given here.

Chain of Plasmodium falciparum protein kinase 6 (PK6, PF3D7_1337100) (Q8IDW1 1-305): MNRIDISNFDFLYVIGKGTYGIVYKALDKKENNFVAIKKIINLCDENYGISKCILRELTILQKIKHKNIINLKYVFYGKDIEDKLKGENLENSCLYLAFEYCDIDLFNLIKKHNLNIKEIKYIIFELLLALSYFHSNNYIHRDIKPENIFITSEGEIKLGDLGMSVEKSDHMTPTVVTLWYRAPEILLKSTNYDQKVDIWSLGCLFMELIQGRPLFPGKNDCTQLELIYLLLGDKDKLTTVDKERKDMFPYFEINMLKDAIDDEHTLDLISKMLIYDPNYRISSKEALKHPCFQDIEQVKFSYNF
Chain of Calcium-dependent protein kinase 4 (Plasmodium falciparum (isolate 3D7)) (Q8IBS5 whole entry, looked up): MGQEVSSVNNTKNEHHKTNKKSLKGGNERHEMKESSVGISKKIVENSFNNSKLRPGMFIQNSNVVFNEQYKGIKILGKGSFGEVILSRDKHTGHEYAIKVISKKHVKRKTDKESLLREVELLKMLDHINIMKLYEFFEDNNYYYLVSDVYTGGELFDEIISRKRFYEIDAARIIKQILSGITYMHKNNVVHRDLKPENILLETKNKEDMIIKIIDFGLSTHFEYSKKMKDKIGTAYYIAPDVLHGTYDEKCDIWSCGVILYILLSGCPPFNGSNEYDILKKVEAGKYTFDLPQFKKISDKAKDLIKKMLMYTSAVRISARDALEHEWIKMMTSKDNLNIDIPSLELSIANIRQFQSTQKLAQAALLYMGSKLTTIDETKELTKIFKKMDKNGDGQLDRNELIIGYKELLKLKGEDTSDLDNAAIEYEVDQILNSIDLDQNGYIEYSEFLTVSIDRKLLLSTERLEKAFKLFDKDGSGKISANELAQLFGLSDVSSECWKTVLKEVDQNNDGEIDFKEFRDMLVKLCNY
Chain of Calcium-dependent protein kinase 1 (Plasmodium falciparum (isolate 3D7)) (P62344 whole entry, looked up): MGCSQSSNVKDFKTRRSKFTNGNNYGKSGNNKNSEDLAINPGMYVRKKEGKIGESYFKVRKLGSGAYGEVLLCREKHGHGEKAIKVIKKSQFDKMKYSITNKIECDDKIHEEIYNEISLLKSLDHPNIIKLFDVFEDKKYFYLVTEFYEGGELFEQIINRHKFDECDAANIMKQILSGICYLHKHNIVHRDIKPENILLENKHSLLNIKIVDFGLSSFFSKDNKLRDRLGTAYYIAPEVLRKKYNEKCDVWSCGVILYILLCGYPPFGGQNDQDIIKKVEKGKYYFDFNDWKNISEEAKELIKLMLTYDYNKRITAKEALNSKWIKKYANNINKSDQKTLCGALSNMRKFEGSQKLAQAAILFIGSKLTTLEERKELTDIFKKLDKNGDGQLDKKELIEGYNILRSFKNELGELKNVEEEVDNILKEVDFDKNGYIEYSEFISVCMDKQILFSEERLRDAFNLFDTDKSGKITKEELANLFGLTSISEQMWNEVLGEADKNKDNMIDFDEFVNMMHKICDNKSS
Chain of L-lactate dehydrogenase (Plasmodium falciparum (isolate CDC / Honduras)) (Q27743 whole entry, looked up): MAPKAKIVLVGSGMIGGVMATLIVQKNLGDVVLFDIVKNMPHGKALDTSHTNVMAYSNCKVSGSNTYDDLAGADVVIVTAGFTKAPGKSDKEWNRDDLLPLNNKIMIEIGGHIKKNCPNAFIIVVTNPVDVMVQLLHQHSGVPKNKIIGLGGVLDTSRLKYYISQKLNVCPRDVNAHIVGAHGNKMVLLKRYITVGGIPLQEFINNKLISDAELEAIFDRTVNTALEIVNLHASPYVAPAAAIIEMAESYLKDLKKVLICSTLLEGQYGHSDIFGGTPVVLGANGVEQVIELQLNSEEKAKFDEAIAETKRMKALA
Chain of Protein kinase 7 (PK7), Plasmodium falciparum 3D7 (PF3D7_0213400) (Q7YTF7 1-343): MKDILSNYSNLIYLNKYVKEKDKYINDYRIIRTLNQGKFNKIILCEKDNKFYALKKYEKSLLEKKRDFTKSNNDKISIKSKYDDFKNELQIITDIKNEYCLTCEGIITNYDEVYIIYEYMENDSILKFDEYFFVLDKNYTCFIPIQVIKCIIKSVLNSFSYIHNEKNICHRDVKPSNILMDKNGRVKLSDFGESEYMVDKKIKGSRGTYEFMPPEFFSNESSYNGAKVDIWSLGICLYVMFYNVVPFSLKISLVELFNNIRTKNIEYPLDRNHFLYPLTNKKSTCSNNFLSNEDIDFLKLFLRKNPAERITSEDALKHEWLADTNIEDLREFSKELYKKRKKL

The inhibition is the relative decrease from the control value, in per cent. On to `Oc1ccc2[nH]cc(C3=CCN(Cc4ccccc4)CC3)c2c1`, for which the growth inhibition in experiment [1] is 67% (active); in experiment [4], 94% (active). The inhibition in experiment [2] was 1% (inactive); in experiment [3] it was 7% (inactive). The outcome in experiment [5], in experiment [6], in experiment [7] and in experiment [8] was inactive.

With `CC(Cc1ccc(NC(=O)CCNCc2ccccc2)cc1)NCCc1cccc(Cl)c1` (centres undefined), the growth inhibition is 100% (active) in experiment [1] and 101% (active) in experiment [4]. For the same compound, the inhibition in experiment [2] was 101% (active); in experiment [3], 3% (inactive). Moreover, the result in experiment [5], in experiment [6], in experiment [7] and in experiment [8] was inactive.

In the case of `O=C(NC1CCN(CC2(c3ccc(Cl)cc3)CCC2)CC1)c1cscn1`, the values for the growth inhibition in experiment [1] and in experiment [4] were 95% (active) and 98% (active), respectively. The inhibition is -2% (inactive) in experiment [2] and -1% (inactive) in experiment [3]. Further, the outcome in experiment [5], in experiment [6], in experiment [7] and in experiment [8] was inactive.

`N#Cc1c(Cl)cccc1Oc1ccc(S(=O)(=O)N2CCC(CN3CCC(c4c[nH]c5ccccc45)CC3)CC2)cc1`: the growth inhibition was 67% (active) in experiment [1] and 100% (active) in experiment [4]. The inhibition in experiment [2] is 36% (inactive); in experiment [3], 4% (inactive). Also, the outcome in experiment [5], in experiment [6], in experiment [7] and in experiment [8] was inactive.

With `N#Cc1ccc(N(CCCO)Cc2ccccc2C(F)(F)F)cc1C(F)(F)F`, the growth inhibition in experiment [1] was 23% (inactive); in experiment [4] it was 91% (active). In addition, the inhibition is 7% (inactive) in experiment [2] and -5% (inactive) in experiment [3]. Further, the outcome in experiment [5], in experiment [6], in experiment [7] and in experiment [8] was inactive.

`CC[C@H]1CN2CC[C@H]1C[C@H]2[C@H](O)c1cc(N2CCCC2)nc2ccc(OC)cc12`: the growth inhibition in experiment [1] was 100% (active); in experiment [4] it was 98% (active). Besides, the inhibition was -13% (inactive) in experiment [2] and 6% (inactive) in experiment [3]. Moreover, the result in experiment [5], in experiment [6], in experiment [7] and in experiment [8] was inactive.

On to `CC[C@H]1CN2CC[C@H]1C[C@H]2[C@H](O)c1cc(/C=C/c2ccccc2)nc2ccc(OC)cc12`, for which the growth inhibition in experiment [1] and in experiment [4] was 99% (active) each time. Also, the results for the inhibition in experiment [2] and in experiment [3] were 16% (inactive) and -1% (inactive), respectively. Further, the result in experiment [5], in experiment [6], in experiment [7] and in experiment [8] was inactive.

For `CCc1ccc(CN2CCC(CN(C(=O)c3ccccc3)c3ccc(Cl)cc3)CC2)cc1`, the results for the growth inhibition in experiment [1] and in experiment [4] were 95% (active) and 96% (active), respectively. Moreover, the inhibition is 12% (inactive) in experiment [2] and -4% (inactive) in experiment [3]. Also, the result in experiment [5], in experiment [6], in experiment [7] and in experiment [8] was inactive.

On to `O=C(NC1CCC(CN2CCC(c3c[nH]c4ccccc34)CC2)CC1)c1cc(-c2cccc(Cl)c2)n(-c2ccc(Cl)cc2Cl)n1` (centres undefined), for which the results for the growth inhibition in experiment [1] and in experiment [4] were 25% (inactive) and 81% (active), respectively. The inhibition in experiment [2] is 53% (active); in experiment [3], -5% (inactive). Further, the result in experiment [5], in experiment [6], in experiment [7] and in experiment [8] was inactive.

Consider `Cc1cc(NC(=O)[C@@H](Nc2ccc(C#N)c3ccccc23)C2CCCCC2)ccc1F`, for which the growth inhibition in experiment [1] is 83% (active); in experiment [4] it was 95% (active). In addition, the inhibition is 10% (inactive) in experiment [2] and 0% (inactive) in experiment [3]. Further, the outcome in experiment [5], in experiment [6], in experiment [7] and in experiment [8] was inactive.

Turning to `O=C(Nc1ccc(Oc2ccccc2)cc1)N1CCC(CN2CCC(c3c[nH]c4ccccc34)CC2)CC1`, the values for the growth inhibition in experiment [1] and in experiment [4] were 59% (active) and 100% (active), respectively. Also, the figures for the inhibition in experiment [2] and in experiment [3] were 53% (active) and -1% (inactive), respectively. The outcome in experiment [5], in experiment [6], in experiment [7] and in experiment [8] was inactive.

Regarding `N[C@@H](CCN1CCC(c2cccc(O)c2)CC1)Cc1ccc(F)c(F)c1`, the growth inhibition is 0% (inactive) in experiment [1] and 92% (active) in experiment [4]. The inhibition in experiment [2] was 25% (inactive); in experiment [3] it was -3% (inactive). Besides, the result in experiment [5], in experiment [6], in experiment [7] and in experiment [8] was inactive.

As to `O=C(/C=C/c1cc(F)cc(C(F)(F)F)c1)N1CCC(CN2CCC(c3c[nH]c4ccccc34)CC2)CC1`, the growth inhibition was 74% (active) in experiment [1] and 101% (active) in experiment [4]. In addition, the inhibition was 32% (inactive) in experiment [2] and 3% (inactive) in experiment [3]. The result in experiment [5], in experiment [6], in experiment [7] and in experiment [8] was inactive.

`CC(=O)Nc1ccc(OCCN(CC(C)(C)C)c2ccc(C#N)c(C(F)(F)F)c2)c(Cl)c1`: the results for the growth inhibition in experiment [1] and in experiment [4] were 93% (active) and 87% (active), respectively. Also, the inhibition in experiment [2] is -6% (inactive); in experiment [3] it was -1% (inactive). Besides, the result in experiment [5], in experiment [6], in experiment [7] and in experiment [8] was inactive.

Turning to `CSc1nccc(-c2ccc(S(=O)(=O)NC3CCC(CN4CCC(c5c[nH]c6ccccc56)CC4)CC3)s2)n1` (centres undefined), the growth inhibition was 67% (active) and 33% (inactive) in experiment [1]; 101% (active) in experiment [4]. For the same compound, the inhibition in experiment [2] is 36% (inactive) and 61% (active); in experiment [3], -1% (inactive) and 4% (inactive). The result in experiment [5], in experiment [6], in experiment [7] and in experiment [8] was inactive.

For `COCCNCc1cccc(-c2ccc(CN(C(=O)Nc3ccccc3)C3CCN(Cc4ccccc4)CC3)cc2)c1`, the growth inhibition in experiment [1] is 45% (inactive); in experiment [4] it was 101% (active). The inhibition was 25% (inactive) in experiment [2] and -4% (inactive) in experiment [3]. The result in experiment [5], in experiment [6], in experiment [7] and in experiment [8] was inactive.

`CC[C@H]1CN2CC[C@H]1C[C@@H]2[C@@H](O)c1ccnc2ccccc12`: the growth inhibition in experiment [1] is 20% (inactive); in experiment [4], 98% (active). The inhibition in experiment [2] is 10% (inactive); in experiment [3], -4% (inactive). In addition, the outcome in experiment [5], in experiment [6], in experiment [7] and in experiment [8] was inactive.

Turning to `CC(Cc1ccc(C2=CCNCC2)cc1)NCC(O)c1cccc(C(F)(F)F)c1` (centres undefined), the growth inhibition was -2% (inactive) in experiment [1] and 89% (active) in experiment [4]. The inhibition is 27% (inactive) in experiment [2] and 0% (inactive) in experiment [3]. Besides, the outcome in experiment [5], in experiment [6], in experiment [7] and in experiment [8] was inactive.

The record behind these values is PubChem BioAssay.
